A short description of test [1]: AP1 Signaling Pathway (AID 357; active = well fitted curve in either direction with a large enough effect, not every such curve was filed as active;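 note: ME-180 reporter cells stimulated with EGF at its EC50 level; % is set by controls: 0 for no effect and ±100 for the full control effect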). The following applies: ME-180 AP-1-bla reporter, EGF-induced, beta-lactamase ratio, 5 h. An outline of the steps:
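Titration-series screen for positive or negative modulators of EC50 EGF-induced signaling in ME-180 cells carrying an AP-1-driven beta-lactamase reporter. After 5 hours at 37 degrees Celsius, CCF4 460nm/530nm emission ratio gave %Activity; AC50 values derived.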

The target of test [2] is Cytochrome P450 1A2 (Homo sapiens) (UniProt P05177). In words: p450-cyp1a2 (AID 410; calls by dose curve; note: potency is the fitted concentration of half-maximal effect;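 for activity change, negative = inhibition: -100% = full effect of reference inhibitor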). An outline of the steps:
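O-Demethylation of luciferin 6' methyl ether by human CYP1A2 is monitored as luciferase luminescence. Substrate sits at Km (100uM); enzyme is 20nM. Values are scaled to 57 uM furafylline as maximal inhibition.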

The nature of test [3]: NFAT Signaling Pathway (AID 444; active = well fitted curve in either direction with a large enough effect, not every such curve was filed as active;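 note: carbachol stimulus at about its EC50 of 1 µM final; % is set by controls: 0 for no effect and ±100 for the full control effect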). As to conditions: Jurkat NFAT-bla M1, carbachol, beta-lactamase ratio, 5 h. An outline of the steps: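 Jurkat cells carrying an NFAT-driven β-lactamase reporter and co-transfected muscarinic M1 receptor were treated with compound plus carbachol (1 uM final, an EC50 level) for 5 h at 37 °C. CCF4 loading followed for 1 h at RT; 460/530 nm ratio gave %activity.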

A short description of test [4]: Stat Signaling Pathway (AID 446; active = well fitted curve in either direction with a large enough effect, not every such curve was filed as active;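 note: ME-180 cervical cancer cells given 40 pM IL-6 alongside compound; SIE-controlled beta-lactamase reporter measured as 460/530 nm FRET emission ratio; % is set by controls: 0 for no effect and ±100 for the full control effect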). The following applies: ME-180 (cervical carcinoma) SIE beta-lactamase reporter, IL-6 stimulated, 5 h. An outline of the steps:
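Compound effects on IL-6-induced STAT reporter activity were measured in ME-180 cells. After overnight culture, cells were co-treated with 40 pM IL-6 for 5 hrs before beta-lactamase substrate loading at room temperature.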

Test [5] concerns the target Glucocorticoid receptor (Homo sapiens) (UniProt P04150). In words: GR-GFP Redistribution (AID 450;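 active = compounds whose dose series gives a full or clear partial fitted curve of increased nuclear translocation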; note: potency is the fitted concentration of half-maximal effect). As to conditions: U2OS GR-GFP nuclear translocation, laser cytometry, 2 h.
The target is the same in test [6]. As to the kind of experiment: GR-EFC Redistribution (AID 451; calls by dose curve; note: potency is the fitted concentration of half-maximal effect). The following applies: CHO-K1 GR-EFC translocation, beta-gal luminescence, 2 h. An outline of the steps:
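CHO-K1 cells stably expressing nuclear-localized β-gal enzyme acceptor and GR fused C-terminally to the enzyme donor fragment; ligand-driven nuclear translocation restores β-gal by complementation. Compounds titrated up to 46 uM final, 2 h at 37 °C; luminescence read.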

Test [7] deals with Mitogen-activated protein kinase 10 (Mus musculus) (UniProt Q61831). As to the kind of experiment: JNK3 AlphaScreen Assay (AID 530; active = well fitted curve in either direction with a large enough effect, not every such curve was filed as active;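 note: kinase came from lysate of stimulated human HepG2 cells; signal reports phosphorylation of biotinylated GST-cJun 1-79 at Ser73 with 10 µM ATP; % is set by controls: 0 for no effect and ±100 for the full control effect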). An outline of the steps: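 Phosphorylation of biotinylated GST-cJun(1-79) at Ser73 is measured by AlphaScreen proximity luminescence. Enzyme is JNK3 in HepG2 lysates activated with interleukin-1beta and tumor necrosis factor alpha; ATP is 10 uM final.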
(In general: In Alpha technology, singlet oxygen from a donor bead excites a nearby acceptor bead.)

In test [8] the target is 3',5'-cyclic-AMP phosphodiesterase 4B (Homo sapiens) (UniProt Q07343). In words: qHTS Assay for Inhibitors of PDE-IV (AID 607; active = well fitted activation curve with a large enough effect in the main read-out, with a control signal flat, not every such curve was filed as active; note: % of control where 0% means no effect). An outline of the steps:
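ACTOne HEK293 cells carry a modified cAMP-gated CNG channel and express endogenous PDE4; plated 1000 cells/well, compounds up to 22.9 uM final. Membrane-potential dye fluorescence (ex 535/em 590) was read; parental cells received 10 uM forskolin + 100 uM RO 20-1724.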

For test [9], the target named is Cytochrome P450 2D6 (Homo sapiens) (UniProt P10635). As to the kind of experiment: qHTS Assay for Inhibitors and Substrates of Cytochrome P450 2D6 (AID 891). Note: nearly all actives have a fitted effect of over 60% in size. Note: potency is the fitted concentration of half-maximal effect. An outline of the steps: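 Luminescent read-out of luciferin formed by 5 nM human CYP2D6 demethylating 30 uM Luciferin-ME EGE (Km level) over 60 min at room temperature after NADPH regeneration addition. Data normalized to full inhibition by 1.43 uM quinidine.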
Sequence of Cytochrome P450 2D6 (Homo sapiens) (P10635 whole entry, looked up): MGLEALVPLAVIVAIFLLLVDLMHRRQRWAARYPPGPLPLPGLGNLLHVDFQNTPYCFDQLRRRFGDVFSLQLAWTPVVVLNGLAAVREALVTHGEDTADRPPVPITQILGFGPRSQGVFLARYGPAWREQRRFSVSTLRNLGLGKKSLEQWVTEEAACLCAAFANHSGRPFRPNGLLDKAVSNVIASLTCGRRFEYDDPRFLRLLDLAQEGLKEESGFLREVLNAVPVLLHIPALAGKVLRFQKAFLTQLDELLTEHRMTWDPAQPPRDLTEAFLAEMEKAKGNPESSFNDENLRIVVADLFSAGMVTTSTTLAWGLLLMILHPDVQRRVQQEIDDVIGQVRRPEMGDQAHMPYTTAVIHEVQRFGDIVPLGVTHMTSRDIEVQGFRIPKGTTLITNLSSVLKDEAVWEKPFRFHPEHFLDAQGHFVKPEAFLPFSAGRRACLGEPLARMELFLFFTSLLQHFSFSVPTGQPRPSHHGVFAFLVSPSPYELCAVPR
On the technique in general: Quantitative high-throughput screening tests each substance at several concentrations.

Test [10] in a line: qHTS Assay for Lipid Storage Modulators (AID 1519; calls by dose curve). As to conditions: Drosophila S3 cells, BODIPY lipid droplet/cell ratio, laser cytometry, cells loaded with oleic acid. An outline of the steps: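 Cells seeded at 5,000 per well were treated with compounds over a concentration series and loaded with oleic acid (400 uM, as added). Lipid droplet fluorescence (488 nm excitation, 500-530 nm channel) was read by laser-scanning cytometry and normalized to 20 uM Triacsin C.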

The target in test [11] is Ubiquitin carboxyl-terminal hydrolase 1 (Homo sapiens) (UniProt O94782). In words: Inhibitors of USP1/UAF1: Pilot qHTS (AID 504865).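 Note: rhodamine fluorescence freed from ubiquitin-rhodamine substrate followed over time; top concentration of the series differs between compounds; % is set by controls: 0 for no effect and ±100 for the full control effect; nearly all actives have a fitted effect of over 35% in size.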 An outline of the steps:
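Kinetic fluorescence assay: 1nM USP1/UAF1, 15 min compound preincubation, then 150nM Ub-Rho; 480/540 nm.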

Test [12] deals with DNA dC->dU-editing enzyme APOBEC-3G (Homo sapiens) (UniProt Q9HC16). As to the kind of experiment: qHTS for inhibitors of Vif-A3G interactions: Validation (AID 588379). Note: 0% is about no effect. An outline of the steps:
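Yellow fluorescence (Ex 488, Em 500-530) of Vif-coexpressing HeLa A3G-eYFP cells, scanned by Acumen cytometer, reports blocked A3G degradation. Cells plated at 700/well overnight at 37 deg C before compound addition, then a further overnight compound incubation at 37 deg C.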

In test [13] the test system is Zika virus NS2B-NS3 protease. In words: Primary screen GU AMC qHTS for Zika virus inhibitors (AID 1347154).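 Note: 0% = no-inhibitor control and -100% = no-enzyme control; nearly all actives have a fitted effect of over 70% in size.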 An outline of the steps: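 Unlinked Zika NS2B hydrophilic domain/NS3 protease domain noncovalent complex (25 nM final) in 10 mM Tris-HCl pH 8.0, 0.01% Tween 20, with AMC peptide substrate. Fluorescence (ex 340, em 450 nm) change over 15 min, room temperature; percent inhibition fitted to 4-parameter Hill equation.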

A short description of test [14]: Primary qHTS for small molecule stabilizers of the endoplasmic reticulum resident proteome: Secreted ER Calcium Modulated Protein (SERCaMP) assay (AID 1508630). Note: % is set by controls: 0 for no effect and ±100 for the full control effect. An outline of the steps: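 The SH-SY5Y reporter protocol was run at 3 concentrations up to 38.3 uM (primary) or 11 concentrations (follow-up): 16 h compound, 100 nM thapsigargin for 4 h, then extracellular luciferase luminescence.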

Test [15] has as its target Guanine nucleotide-binding protein G(i) subunit alpha-1 (Homo sapiens) (UniProt P63096). As to the kind of experiment: qHTS Assay for Inhibitors of RGS12 GoLoco Motif Activity (Green Fluorophore) (AID 879).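 Note: 0% = labeled peptide with Gαi1 and full inhibition = labeled peptide alone without protein; negative values mean loss of peptide binding seen as reduced polarization.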 An outline of the steps: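 A drop in FITC polarization marked displacement of the FITC-tagged RGS12 GoLoco peptide (10 nM) from Gαi1 (50 nM). Compounds were incubated 10 min at room temperature in Tris pH 7.5 buffer containing 150 mM NaCl, 0.1 mM GDP and 0.05% NP40; unlabeled peptide titration served as control.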

Test [16] addresses Cytochrome P450 2C9 (Homo sapiens) (UniProt P11712). In words: qHTS Assay for Inhibitors and Substrates of Cytochrome P450 2C9 (AID 883). Note: % is set by controls: 0 for no effect and ±100 for the full control effect; nearly all actives have a fitted effect of over 60% in size. An outline of the steps: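 A luminogenic readout tracked human CYP2C9 (10nM) converting deoxyluciferin (100uM, at KM) in 25mM KPO4 during 60 min at 37C with regenerated NADPH. Values normalized to 57uM sulphaphenazole as complete inhibition.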

The target in test [17] is Cytochrome P450 3A4 (Homo sapiens) (UniProt P08684). In words: qHTS Assay for Inhibitors and Substrates of Cytochrome P450 3A4 (AID 884). Note: % is set by controls: 0 for no effect and ±100 for the full control effect; nearly all actives have a fitted effect of over 50% in size. An outline of the steps: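 Luminescent readout of luciferin produced by CYP3A4 (20 nM) dealkylation of Luciferin-PPXE, 25 uM (its KM). NADPH-driven reaction ran 60 min at RT after 10 min compound preincubation; data scaled to 57 uM ketoconazole as 100% inhibition.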
Sequence of Cytochrome P450 3A4 (Homo sapiens) (P08684 whole entry, looked up): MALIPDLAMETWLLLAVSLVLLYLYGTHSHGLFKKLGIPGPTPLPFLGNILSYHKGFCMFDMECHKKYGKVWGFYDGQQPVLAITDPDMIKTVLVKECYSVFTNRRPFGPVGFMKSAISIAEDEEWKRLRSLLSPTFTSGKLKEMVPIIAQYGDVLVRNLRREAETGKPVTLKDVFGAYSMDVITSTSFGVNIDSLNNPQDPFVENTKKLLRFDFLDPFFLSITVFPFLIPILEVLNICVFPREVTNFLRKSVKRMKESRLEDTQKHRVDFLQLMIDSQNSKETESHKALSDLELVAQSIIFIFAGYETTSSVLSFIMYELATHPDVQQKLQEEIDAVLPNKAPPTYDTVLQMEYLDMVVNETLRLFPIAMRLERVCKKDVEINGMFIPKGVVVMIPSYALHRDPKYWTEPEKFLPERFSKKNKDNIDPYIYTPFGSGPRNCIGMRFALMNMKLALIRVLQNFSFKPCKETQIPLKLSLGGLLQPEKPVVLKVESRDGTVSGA

Test [18] has as its target Cytochrome P450 2C19 (Homo sapiens) (UniProt P33261). In words: qHTS Assay for Inhibitors and Substrates of Cytochrome P450 2C19 (AID 899). Note: % is set by controls: 0 for no effect and ±100 for the full control effect; nearly all actives have a fitted effect of over 60% in size. An outline of the steps:
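NADPH-dependent conversion of Luciferin-H EGE (10uM, at KM) by 5nM enzyme in 50mM KPO4, 60 min at 37C following 10 min compound preincubation. Stopped with luciferin detection buffer; luminescence read after 20 min.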

Test [19] can be described thus: Confirmation and Secondary Assay for Modulators of Hemoglobin Beta Chain Splicing at IVS2 654 locus (AID 910).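 Note: per-well total GFP intensity by laser scanning cytometry after 2-day treatment; % of control where 0% means no effect.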 An outline of the steps: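 HeLa cells stably carrying EGFP interrupted by mutant beta-globin IVS2-654 intron (CMV-driven) were treated with compound for 2 days at 37C; corrected splicing was scored as total peak GFP intensity per well (488 nm excitation, 500-520 nm emission).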

A short description of test [20]: qHTS Assay for Identification of Small Molecule Agonists for Thrombopoietin (TPO) Signaling Pathway (AID 917). Note: % is set by controls: 0 for no effect and ±100 for the full control effect. An outline of the steps:
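Quantitative HTS for pathway activators: compounds were pin-transferred onto IL-3-starved Ba/F3 cells expressing human TPO receptor, TPO was added at its EC50 (26 pM final), and after 24 hrs at 37 C reporter luciferase was measured.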

Test [21] in a line: Confirmation and Secondary Assay for Modulators of Hemoglobin Beta Chain Splicing at IVS2 705 locus (AID 930).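 Note: HeLa cells stably expressing the EGFP-705 splicing reporter; % of control where 0% means no effect.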 An outline of the steps: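 Assay measures total GFP intensity per well in HeLa EGFP-705 cells after 2 days with compound; mis-splicing normally truncates EGFP, so fluorescence indicates corrected splicing.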
Test [22] concerns the target Pyruvate kinase (Leishmania mexicana) (UniProt Q27686). In words: qHTS Validation Assay for Inhibitors of Leishmania Mexicana Pyruvate Kinase (AID 945).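 Note: 0% = DMSO only neutral control wells.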 An outline of the steps: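 Pyruvate kinase activity of E451W LmPYK (0.2 nM) was followed as ATP output after 1 h at room temperature with 0.5 mM PEP and 0.1 mM ADP, detected by PKLight luminescence.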
Test [23] addresses Pyruvate kinase PKM (Homo sapiens) (UniProt P14618). As to the kind of experiment: qHTS Assay for Activators of Human Muscle Pyruvate Kinase (AID 954; active = well fitted curve in the direction sought with a large enough effect, not every such curve was filed as active;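 note: 0% = uninhibited enzyme and -100% = no enzyme or full thiadiazolimine inhibition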). An outline of the steps: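 A coupled luminescent readout tracked ATP made from ADP by purified PKM2. Final conditions included 0.1 nM enzyme, PEP and ADP at 0.5 and 0.1 mM, pH 7.2 imidazole buffer with BSA, and a one-hour room-temperature reaction.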

Test [24] concerns the target Alpha-galactosidase A (Homo sapiens) (UniProt P06280). As to the kind of experiment: Counterscreen for Glucocerebrosidase Inhibitors: qHTS Assay for Human alpha-Galactosidase at pH 4.5 (AID 992). Note: 0% is about no effect. An outline of the steps:
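Citrate buffer pH 4.5, Tween-20 0.005%. Enzyme 2 nM, substrate 80 uM, 20 min RT. Stop pH 10. Fluorescence Ex 365/Em 440. AC50 by Hill fit.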

For test [25], the target named is alpha-glucosidase (Oryza sativa, rice) (UniProt Q653V4). As to the kind of experiment: Counterscreen for Glucocerebrosidase Inhibitors: qHTS Assay for Rice alpha-Glucosidase at pH 5.0 (AID 997).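 Note: 0% = full activity with enzyme and -100% = basal without enzyme.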 An outline of the steps:
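Endpoint fluorogenic assay at pH 5.0: compounds (0.7 nM to 77 uM) titrated against 4 nM rice enzyme and 400 uM 4-MU-alpha-glucoside for 20 min at room temperature; NaOH/glycine stop, read ex 365/em 440 nm, Hill-fitted AC50.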
On the technique in general: A counterscreen serves to expose hits that act by an unwanted route or on another target.

The mark [26] stands for this setting: measured here: cell count channel max response.
Setting [27] is: measured here: lipid channel max response.

Several values for one entry are separate records, joined by “and”; a condition that tells them apart may be missing. Equal values may be shown once. Records with an inconclusive call do not appear. Activity calls are given as the source filed them. Unless noted, calls come from the whole dose curve; as a rule, active = well fitted curve in the direction sought with a large enough effect; inconclusive = small, poorly fitted or top-dose-only effect, or another doubt; inactive = no such curve, though single readings can be large; an effect the other way counts as inactive or inconclusive.

The values that follow come from PubChem BioAssay (NCATS).

Sequence of Glucocorticoid receptor (Homo sapiens) (P04150 whole entry, looked up): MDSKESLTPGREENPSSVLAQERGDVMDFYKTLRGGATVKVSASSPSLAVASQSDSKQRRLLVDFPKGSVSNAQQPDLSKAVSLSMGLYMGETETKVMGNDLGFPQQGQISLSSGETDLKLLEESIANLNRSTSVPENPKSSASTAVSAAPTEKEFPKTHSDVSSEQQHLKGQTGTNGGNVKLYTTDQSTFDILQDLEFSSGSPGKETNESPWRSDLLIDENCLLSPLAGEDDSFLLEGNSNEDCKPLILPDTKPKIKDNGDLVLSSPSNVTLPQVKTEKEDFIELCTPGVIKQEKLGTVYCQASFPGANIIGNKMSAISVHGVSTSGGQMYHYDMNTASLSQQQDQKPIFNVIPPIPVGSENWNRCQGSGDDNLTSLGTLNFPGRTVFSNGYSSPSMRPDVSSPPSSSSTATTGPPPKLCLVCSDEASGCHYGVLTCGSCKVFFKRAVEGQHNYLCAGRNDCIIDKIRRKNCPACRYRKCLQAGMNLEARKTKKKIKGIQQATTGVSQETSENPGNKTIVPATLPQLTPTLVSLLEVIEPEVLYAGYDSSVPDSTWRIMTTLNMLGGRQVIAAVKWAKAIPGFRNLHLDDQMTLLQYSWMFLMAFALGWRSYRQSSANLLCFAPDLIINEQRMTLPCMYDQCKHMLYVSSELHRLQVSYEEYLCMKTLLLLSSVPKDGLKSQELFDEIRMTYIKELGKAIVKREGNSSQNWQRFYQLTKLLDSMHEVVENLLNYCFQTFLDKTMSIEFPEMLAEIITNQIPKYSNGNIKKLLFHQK
Sequence of 3',5'-cyclic-AMP phosphodiesterase 4B (Homo sapiens) (Q07343 whole entry, looked up): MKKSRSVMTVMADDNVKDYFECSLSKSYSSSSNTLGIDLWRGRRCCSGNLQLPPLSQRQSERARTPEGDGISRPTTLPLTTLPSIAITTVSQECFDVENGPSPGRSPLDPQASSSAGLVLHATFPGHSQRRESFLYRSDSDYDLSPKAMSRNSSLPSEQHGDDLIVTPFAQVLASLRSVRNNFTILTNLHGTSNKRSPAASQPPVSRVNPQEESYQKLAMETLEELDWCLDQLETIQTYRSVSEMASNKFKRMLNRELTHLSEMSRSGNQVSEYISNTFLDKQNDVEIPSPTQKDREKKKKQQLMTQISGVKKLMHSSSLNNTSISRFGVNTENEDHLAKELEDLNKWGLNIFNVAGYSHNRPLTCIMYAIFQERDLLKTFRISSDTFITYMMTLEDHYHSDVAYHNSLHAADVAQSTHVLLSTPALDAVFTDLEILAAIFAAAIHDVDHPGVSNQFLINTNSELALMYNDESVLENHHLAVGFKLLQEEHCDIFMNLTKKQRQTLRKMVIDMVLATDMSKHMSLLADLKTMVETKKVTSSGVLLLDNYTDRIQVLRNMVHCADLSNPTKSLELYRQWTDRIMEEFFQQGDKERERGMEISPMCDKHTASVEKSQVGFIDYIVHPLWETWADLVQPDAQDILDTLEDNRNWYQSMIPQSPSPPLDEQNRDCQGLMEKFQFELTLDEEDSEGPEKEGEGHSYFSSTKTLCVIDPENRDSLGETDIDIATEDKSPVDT
Sequence of Cytochrome P450 1A2 (Homo sapiens) (P05177 whole entry, looked up): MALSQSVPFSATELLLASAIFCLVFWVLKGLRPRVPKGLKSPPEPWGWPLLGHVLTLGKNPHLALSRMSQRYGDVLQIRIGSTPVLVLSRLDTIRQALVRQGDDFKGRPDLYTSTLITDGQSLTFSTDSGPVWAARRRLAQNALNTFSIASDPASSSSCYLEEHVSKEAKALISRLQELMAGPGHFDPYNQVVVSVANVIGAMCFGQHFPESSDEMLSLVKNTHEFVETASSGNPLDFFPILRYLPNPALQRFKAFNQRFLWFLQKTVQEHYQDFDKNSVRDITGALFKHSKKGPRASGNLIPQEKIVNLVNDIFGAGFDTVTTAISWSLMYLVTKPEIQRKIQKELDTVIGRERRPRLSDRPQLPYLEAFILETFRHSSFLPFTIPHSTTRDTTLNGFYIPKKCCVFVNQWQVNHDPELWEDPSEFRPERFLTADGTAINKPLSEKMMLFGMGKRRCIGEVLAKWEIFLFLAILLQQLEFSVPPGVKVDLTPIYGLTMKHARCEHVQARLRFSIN
Sequence of Ubiquitin carboxyl-terminal hydrolase 1 (Homo sapiens) (O94782 whole entry, looked up): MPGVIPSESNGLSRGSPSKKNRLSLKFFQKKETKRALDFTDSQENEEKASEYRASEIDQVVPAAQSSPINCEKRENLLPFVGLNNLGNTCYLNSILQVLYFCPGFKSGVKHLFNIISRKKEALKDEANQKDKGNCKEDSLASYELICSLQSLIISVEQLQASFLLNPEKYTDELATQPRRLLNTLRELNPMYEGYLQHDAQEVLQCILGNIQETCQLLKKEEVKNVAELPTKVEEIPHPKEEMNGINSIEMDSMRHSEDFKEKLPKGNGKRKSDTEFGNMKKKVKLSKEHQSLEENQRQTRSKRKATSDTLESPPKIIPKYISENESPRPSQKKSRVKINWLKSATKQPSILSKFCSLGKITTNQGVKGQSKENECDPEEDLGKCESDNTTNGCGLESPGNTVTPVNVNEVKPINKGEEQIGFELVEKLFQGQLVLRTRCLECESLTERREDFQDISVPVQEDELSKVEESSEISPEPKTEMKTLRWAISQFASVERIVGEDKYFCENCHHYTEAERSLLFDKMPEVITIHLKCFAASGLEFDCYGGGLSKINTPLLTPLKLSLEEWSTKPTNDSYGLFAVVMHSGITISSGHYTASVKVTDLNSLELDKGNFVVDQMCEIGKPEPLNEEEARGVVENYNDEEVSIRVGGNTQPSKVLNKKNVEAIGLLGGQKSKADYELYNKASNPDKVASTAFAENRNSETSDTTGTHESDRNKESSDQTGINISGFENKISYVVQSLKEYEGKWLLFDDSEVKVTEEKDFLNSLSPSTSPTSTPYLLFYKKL
Sequence of DNA dC->dU-editing enzyme APOBEC-3G (Homo sapiens) (Q9HC16 whole entry, looked up): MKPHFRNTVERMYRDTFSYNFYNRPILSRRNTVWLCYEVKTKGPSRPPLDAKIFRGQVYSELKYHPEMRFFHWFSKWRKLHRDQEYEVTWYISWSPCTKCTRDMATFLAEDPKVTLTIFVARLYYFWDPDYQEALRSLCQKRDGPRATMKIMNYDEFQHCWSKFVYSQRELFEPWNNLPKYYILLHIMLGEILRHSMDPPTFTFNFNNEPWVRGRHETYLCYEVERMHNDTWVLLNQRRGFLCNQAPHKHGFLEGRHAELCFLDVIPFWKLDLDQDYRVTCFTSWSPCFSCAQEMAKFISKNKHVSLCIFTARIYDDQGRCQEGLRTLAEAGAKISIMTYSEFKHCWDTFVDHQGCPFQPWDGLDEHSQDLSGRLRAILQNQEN
Sequence of Alpha-galactosidase A (Homo sapiens) (P06280 whole entry, looked up): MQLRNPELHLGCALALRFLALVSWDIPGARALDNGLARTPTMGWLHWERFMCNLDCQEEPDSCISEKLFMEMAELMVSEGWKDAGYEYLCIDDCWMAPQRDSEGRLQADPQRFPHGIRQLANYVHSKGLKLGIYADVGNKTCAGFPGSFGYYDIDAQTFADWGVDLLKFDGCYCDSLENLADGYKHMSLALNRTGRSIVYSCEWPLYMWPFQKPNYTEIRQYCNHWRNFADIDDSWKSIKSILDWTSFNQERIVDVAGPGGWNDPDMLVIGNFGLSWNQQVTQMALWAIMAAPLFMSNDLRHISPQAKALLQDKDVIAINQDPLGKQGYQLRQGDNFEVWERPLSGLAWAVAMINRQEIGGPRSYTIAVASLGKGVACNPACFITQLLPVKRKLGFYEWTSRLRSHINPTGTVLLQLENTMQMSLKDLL
Sequence of Guanine nucleotide-binding protein G(i) subunit alpha-1 (Homo sapiens) (P63096 whole entry, looked up): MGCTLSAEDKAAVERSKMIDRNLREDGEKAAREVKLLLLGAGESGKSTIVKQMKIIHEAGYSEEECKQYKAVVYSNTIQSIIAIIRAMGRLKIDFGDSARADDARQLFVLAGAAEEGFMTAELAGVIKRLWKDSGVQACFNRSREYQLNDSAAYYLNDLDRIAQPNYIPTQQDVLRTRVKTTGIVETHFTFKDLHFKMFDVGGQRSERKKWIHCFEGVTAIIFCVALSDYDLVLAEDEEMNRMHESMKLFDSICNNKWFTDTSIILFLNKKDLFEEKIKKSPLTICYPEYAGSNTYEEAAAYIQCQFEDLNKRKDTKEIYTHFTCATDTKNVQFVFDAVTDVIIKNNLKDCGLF

Take `CC(C)NC[C@H](O)c1ccc2ccccc2c1`: the activity change, negative = inhibition in test [1] (at 17.2 µM (top of the series)) is 1.15% (inactive); in [3] (at 17.2 µM (top of the series)), -18.4% (inactive); in test [10] (at 25.7 µM (top of the series)), -2.39% (inactive); in test [10] (at 57.5 µM (top of the series)), -0.481% (inactive). Further, the Potency is 10 µM (active) and 12.6 µM (active) in test [2]; > 20.6 µM (inactive) and > 46 µM (inactive) in test [5]; > 20.6 µM (inactive) and > 46 µM (inactive) in test [6]; 3.16 µM (active) in test [9]. Moreover, the activity, negative = inhibition in test [4] (at 17.2 µM (top of the series)) was -5.4% (inactive). The Potency entry in test [7], in test [8], in [11], in test [12], in [13] and in test [14] was “inactive” throughout. In addition, the max response was 2.13% and 8.48% in [10] (setting [26]); -2.74% and 9.7% in test [10] (setting [27]).

`NCC(O)COc1cccc2ccccc12` (stereo not given): the Potency result in test [13] and in test [14] was “inactive” each time.

For the compound `Nc1cc(N2CCCCC2)nc(N)[n+]1OS(=O)(=O)[O-]`, the Potency entry in test [13] and in test [14] was “inactive” in each case.

On to `Nc1ncnc2c1nc(Br)n2[C@@H]1O[C@H]2COP(=O)(O)O[C@@H]2[C@@H]1O`, for which the Potency result in [13] and in test [14] was “inactive” throughout.

As to `CCCCC/C=C\C/C=C\C/C=C\C=C\[C@@H](O)CCCC(=O)O`, the activity change, negative = inhibition in test [13] is 0.663% [at 0.59 µM] (inactive); in test [14] it was -9.05% [at 0.478 µM] (inactive).

For `O=C1CC[C@H](N2C(=O)c3ccccc3C2=O)C(=O)N1`, the activity change, negative = inhibition in test [1] (at 17.2 µM (top of the series)) was 0.427% (inactive); in [1] (at 38 µM (top of the series)) it was -0.244% (inactive); in test [3] (at 17.2 µM (top of the series)), -1.74% (inactive); in test [3] (at 38 µM (top of the series)), -10.1% (inactive); in test [10] (at 25.7 µM (top of the series)) it was -1.97% (inactive); in [10] (at 57.5 µM (top of the series)), -4.08% (inactive). Moreover, the Potency result in test [2], in test [8], in [16], in test [17], in test [9] and in test [18] was “inactive” each time. The Potency result in [20], in [22], in test [12], in [13] and in test [14] was “inactive” throughout. Moreover, the activity, negative = inhibition in test [4] (at 17.2 µM (top of the series)) was 3.42% (inactive); in test [4] (at 38 µM (top of the series)), -18.4% (inactive). Besides, the Potency in [5] was > 46 µM (inactive) and > 20.6 µM (inactive). Moreover, the compound was classed as inactive in test [15], in test [19], in test [21], in test [23], in [24] and in test [25]. The max response in test [10] (setting [26]) was 11% and -21.2%; in [10] (setting [27]) it was 5.6% and -23.7%.

Regarding `CCOC(=O)C12CC1/C(=N\O)c1ccccc1O2` (stereo not given), the Potency result in [13] and in test [14] was “inactive” each time.
